T cruzi growth-1: T. cruzi intracellular proliferation inhibitors, primary screen, cell-based, beta-gal Tulahuen parasites, NIH3T3 host, luminescence; T. cruzi beta-gal in NIH3T3, GalScreen luminescence, 90 h; inhibition, % at 8.34 µM; 77,000 compounds, 5.9% hits; AID 624255, 2012;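 active = mean inhibition above about 93%, with at least 55% of replicates each passing it, limit read from the data, passing the limit was not always enough; inconclusive = only one of those two conditions holds; inactive = neither condition holds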
C diff growth: C. difficile growth inhibitors, primary screen, HTS; growth activity, negative = inhibition, % at 16 µg/mL (by protocol); 86,000 compounds, 0.25% hits; Clostridium difficile clinical isolate growth, OD600, 24 h; hits give low values; AID 1259249, 2017;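 active = mean growth activity at or below -80% and every replicate also at or below -80%; inconclusive = mean at or below -80% but some replicate above -80%; inactive = mean growth activity above -80%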;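 also: 0% = DMSO wells and -100% = levofloxacin 16 µg/mL wells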
Pf Dd2 growth: P. falciparum Dd2 growth inhibitors, primary screen, SYBR Green fluorescence, single dose replicates | activity change, % at 10 µM | 94,000 compounds, 2.3% hits | 72 h; hits give low values | AID 1159554, 2015; in the data active = activity change below about -80%; inconclusive = no clear call, values can overlap the other calls
T cruzi growth-2: T. cruzi intracellular proliferation inhibitors, confirmation, cell-based, NIH3T3 host, beta-gal parasite, luminescence, cherry-pick; shares compounds with T cruzi growth-1; T. cruzi beta-gal in NIH3T3, GalScreen luminescence, 90 h; inhibition, % at 8.35 µM; 5,600 compounds, 72% hits; AID 651739, 2012;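 active = mean replicate inhibition above about 95% and at least 55% of replicates individually reaching it, limit read from the data; inconclusive = only one of the two criteria is met; inactive = neither criterion is met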
T cruzi growth-3: inhibitors of intracellular T. cruzi replication, confirmation, NIH3T3 host cells, beta-gal parasites, cherry-pick, set 2. inhibition, % at 2.09 µM. T. cruzi beta-gal in NIH3T3, GalScreen luminescence, 90 h. 5,600 compounds, 21% hits. shares compounds with T cruzi growth-1;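 active = mean inhibition above about 95%, with at least 55% of replicates also reaching it, limit read from the data; inconclusive = meets just one of the two conditions; inactive = meets neither condition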;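 also: plate controls were neutral control median for no effect and positive control median for full effect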
NIH3T3 tox: cytotoxicity in mouse NIH/3T3 fibroblasts, confirmation, cytotoxicity control for T. cruzi proliferation inhibitor project, cell-based, cherry-pick, single point | AID 651742, 2012 | NIH/3T3 viability, CellTiter-Glo ATP luminescence, 90 h | shares compounds with T cruzi growth-1 | cytotoxicity (signal decrease), % at 8.35 µM | 5,600 compounds, 14% hits;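 active = mean signal decrease across replicates above about 35% based on untreated-well scatter, with enough replicates individually passing, limit read from the data; inconclusive = no rule stated though some were filed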;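 also: 0% = median of neutral control wells and 100% = median of positive control wells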
3T3 cytotox 2: NIH/3T3 fibroblast cytotoxicity, confirmation, cytotoxicity control, cell-based, cherry-pick, single point, set 2; shares compounds with T cruzi growth-1; 5,600 compounds, 56% hits; NIH/3T3 viability, CellTiter-Glo ATP luminescence, 90 h; inhibition, % at 24.9 µM;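 active = mean loss of cell viability signal at or above a set limit, and enough replicates individually reaching it; inconclusive = meets only the mean limit or only the replicate share; inactive = meets neither condition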;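 also: 0% = median of neutral control wells and 100% = median of positive control wells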
Numbers without * were called inactive. This is a sample that favours compounds with a hit; in the whole collection about 6.7% have one here.

`COc1ccccc1NC(=O)Nc1ccc2c(c1)C(=O)N(C)C[C@H](OC)[C@@H](C)CN[C@H](C)CO2` gave T cruzi growth-1 -67, C diff growth 0 and Pf Dd2 growth -21.
For C[C@H](CO)N1C[C@H](C)[C@H](CN(C)C(=O)NC2CCCCC2)Oc2ncc(C#Cc3ccccc3)cc2C1=O the results were T cruzi growth-1 98*, C diff growth 16, Pf Dd2 growth -45, T cruzi growth-2 106*, T cruzi growth-3 53, NIH3T3 tox 41* and 3T3 cytotox 2 58*.
`C[C@H]1CN([C@@H](C)CO)S(=O)(=O)c2ccc(C#Cc3ccccn3)cc2O[C@@H]1CN(C)C` gave C diff growth -2 and Pf Dd2 growth 13.
COCCNC(=O)C[C@H]1C=C[C@@H](NS(=O)(=O)c2ccc(C)cc2)[C@H](CO)O1 was read as C diff growth -6 and Pf Dd2 growth -13.
Screening COc1ccc(NC(=O)N(C)C[C@@H]2Oc3cc(-c4ccncc4)ccc3S(=O)(=O)N([C@H](C)CO)C[C@H]2C)cc1 returned T cruzi growth-1 72, C diff growth 0 and Pf Dd2 growth 4.
CC(=O)NC[C@H]1[C@H](c2ccc(-c3cccnc3)cc2)[C@H](CO)N1C(=O)C1CC1 was read as T cruzi growth-1 111*, C diff growth -3, Pf Dd2 growth 1, T cruzi growth-2 9, T cruzi growth-3 -35, NIH3T3 tox -3 and 3T3 cytotox 2 0.
O=C(Nc1ccccc1)N1CCCCN2[C@@H](CO)[C@@H](c3ccc(-c4ccccc4)cc3)[C@@H]2C1 was read as T cruzi growth-1 95, C diff growth 42 and Pf Dd2 growth -78.
O=C(c1ccc2c(c1)OCO2)N1CC2(C1)[C@H](c1ccccc1)[C@@H](CO)N2C(=O)C1CCCC1 was read as C diff growth -2 and Pf Dd2 growth 27.
For C[C@@H]1CCCCO[C@H](CN(C)S(=O)(=O)c2ccc(F)cc2)[C@H](C)CN([C@H](C)CO)C(=O)c2cc(NC(=O)C3CCCCC3)ccc2O1 the results were T cruzi growth-1 inconclusive, C diff growth -5, Pf Dd2 growth -79, T cruzi growth-2 112*, T cruzi growth-3 60, NIH3T3 tox -5 and 3T3 cytotox 2 11.
O=C(C[C@H]1CC[C@H](NC(=O)c2cnccn2)[C@H](CO)O1)NCc1ccccc1F was read as T cruzi growth-1 -2 and Pf Dd2 growth 16.
C[C@@H]1CN([C@@H](C)CO)C(=O)Cc2cc(NC(=O)Nc3cccc4ccccc34)ccc2O[C@H]1CN(C)Cc1ccc2c(c1)OCO2 was read as T cruzi growth-1 109*, C diff growth 11, Pf Dd2 growth -7, T cruzi growth-2 110*, T cruzi growth-3 70, NIH3T3 tox 29 and 3T3 cytotox 2 -2.
`COCC#Cc1ccc2c(c1)O[C@H](CN(C)S(=O)(=O)c1ccc(F)cc1)[C@H](C)CN([C@H](C)CO)S2(=O)=O` gave T cruzi growth-1 68, C diff growth -2 and Pf Dd2 growth -48.
`CN1C(=O)c2cc(NC(=O)C3CCOCC3)ccc2OC[C@@H]2O[C@@H](CC(=O)NC3CCCC3)CC[C@@H]21` gave T cruzi growth-1 -6, C diff growth -4 and Pf Dd2 growth 5.
`CCC(=O)Nc1ccc2c(c1)C(=O)N(C)C[C@@H](OC)[C@@H](C)CN(C(=O)c1ccccc1F)[C@@H](C)CO2` gave T cruzi growth-1 11 and Pf Dd2 growth -15.
Screening C[C@@H]1CCCCO[C@@H](CN(C)Cc2ccc3c(c2)OCO3)[C@H](C)CN([C@H](C)CO)C(=O)c2cc(NC(=O)Nc3ccccc3)ccc2O1 returned T cruzi growth-1 inconclusive, C diff growth 14, Pf Dd2 growth -79, T cruzi growth-2 99*, T cruzi growth-3 105*, NIH3T3 tox 12 and 3T3 cytotox 2 104*.
For Cc1ccc(S(=O)(=O)Nc2ccc3c(c2)C(=O)N([C@H](C)CO)C[C@H](C)[C@H](CN(C)C(=O)NC2CCCCC2)OCCCC[C@@H](C)O3)cc1 the results were T cruzi growth-1 26, C diff growth -6 and Pf Dd2 growth -28.
`C[C@@H]1CCCCO[C@H](CN(C)C(=O)Nc2cccc3ccccc23)[C@@H](C)CN([C@H](C)CO)C(=O)c2cc(NS(=O)(=O)c3ccc(Cl)cc3)ccc2O1` gave T cruzi growth-1 89, C diff growth -12 and Pf Dd2 growth -49.
`C[C@H](CO)N1C[C@H](C)[C@H](CN(C)S(=O)(=O)c2ccc(F)cc2)Oc2cc(Br)ccc2S1(=O)=O` gave T cruzi growth-1 98*, Pf Dd2 growth -7, T cruzi growth-2 100*, T cruzi growth-3 29, NIH3T3 tox 33 and 3T3 cytotox 2 65*.
For O=C(C[C@@H]1CC[C@H]2[C@@H](COC[C@@H](O)CN2Cc2nccs2)O1)NCc1ccc(Cl)cc1 the results were T cruzi growth-1 11 and Pf Dd2 growth 6.
COc1ccc2c3c([nH]c2c1)[C@H](CO)N(C(=O)C1CCCC1)CC31CN(C(=O)NC(C)C)C1 was read as C diff growth -4 and Pf Dd2 growth -14.
Screening COc1ccc(S(=O)(=O)N(C)C[C@H]2OCCCC[C@H](C)Oc3ccc(NC(=O)Cc4ccccc4)cc3C(=O)N([C@@H](C)CO)C[C@@H]2C)cc1 returned T cruzi growth-1 inconclusive, C diff growth 0, Pf Dd2 growth -83*, T cruzi growth-2 107*, T cruzi growth-3 43, NIH3T3 tox -10 and 3T3 cytotox 2 -18.
Screening CCCN(C)C[C@@H]1Oc2cc(C#Cc3cccc(F)c3)ccc2S(=O)(=O)N([C@H](C)CO)C[C@@H]1C returned T cruzi growth-1 108*, C diff growth 6, T cruzi growth-2 107*, T cruzi growth-3 55, NIH3T3 tox 15 and 3T3 cytotox 2 106*.
Screening O=C(Cc1ccccc1)N[C@@H]1CC[C@H](CC(=O)N2CCOCC2)O[C@@H]1CO returned T cruzi growth-1 7 and Pf Dd2 growth -5.
`CC(C)NC(=O)N(C)C[C@@H]1Oc2cc(-c3ccncc3)ccc2S(=O)(=O)N([C@@H](C)CO)C[C@@H]1C` gave T cruzi growth-1 103*, C diff growth 2, Pf Dd2 growth -7, T cruzi growth-2 84, T cruzi growth-3 53, NIH3T3 tox 6 and 3T3 cytotox 2 23.
